Compounds with a hit are over-represented: about 5.7% of the library has one in this group of screens.
hgDAF12 agonist – H. glycines DAF-12 receptor agonists, primary screen, cell-based, luminescence, HEK293, GAL4 fusion, UAS-luciferase; Nuclear hormone receptor DAF-12 (Heterodera glycines), GAL4 fusion; HEK293 GAL4-hgDAF12 UAS-luciferase reporter, agonist luminescence; normalized to butyrate control; activation, % at 6.8 µM; actives 1.8% (n = 370,000);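 active = activation above a cutoff set at the mean of all screened compounds plus 3 SD, cut at about 10% in these data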;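 also: 0% = DMSO wells and 100% = sodium butyrate wells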
DAX1 inh-1 – DAX1 (NR0B1) inhibitors on StAR promoter, primary screen, cell-based, luminescence, SF-1 (NR5A1), full-length DAX-1. HEK293T StAR-luciferase reporter, SF-1/DAX-1 repression relief. inhibition, % at 6.8 µM. actives 1.1% (n = 370,000). AID 652010, 2013;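 active = inhibition above the mean over all tested compounds plus 3 SD, cut at about 3.6% in these data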;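 also: 0% = DAX-1 cells with DMSO and 100% = cells lacking DAX-1 with DMSO; higher inhibition means more luminescence from relief of DAX-1 repression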
hcDAF-12 act – H. contortus DAF-12 nuclear receptor activators, primary screen, cell-based, luminescence, HEK293, lit1-tk-luc reporter | HEK293 hcDAF-12 lit1-tk-luc reporter; 0% DMSO, 100% Δ7-dafachronic acid | actives 1.4% (n = 370,000) | activation, % at 6.8 µM | AID 652067, 2013;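 active = activation above the mean of all tested compounds plus 3 SD, cut at about 5.5% in these data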;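 also: 100% = response to 3 µM Δ7-dafachronic acid high control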
AHR act – AHR activators, primary screen, cell-based, luminescence, luciferase reporter, human; Aryl hydrocarbon receptor (Homo sapiens), P35869; AHR-responsive luciferase reporter cells; activation, % at 5 µM; actives 2.5% (n = 320,000); in the data active = activation above about 47%;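 also: 0% = vehicle wells and 100% = reference agonist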
ssDAF-12 act – S. stercoralis DAF-12 nuclear receptor activators, primary screen, cell-based, luminescence, HEK293, GRIP1 co-expression, lit1-tk-luc | activation, % at 6.8 µM | HEK293 ssDAF-12/GRIP1 lit1-tk-luc reporter; % of 3 µM dafachronic acid response | actives 1% (n = 370,000) | Nuclear hormone receptor DAF-12 (Strongyloides stercoralis);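 active = activation above the mean over all tested compounds plus 3 SD, cut at about 0.9% in these data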;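 also: 0% = DMSO-only wells and 100% = 3 µM delta7-dafachronic acid wells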
DAX1 inh-2 – DAX1 (NR0B1) inhibitors, primary screen, cell-based, HEK293, Gal4-DAX1, luciferase luminescence; Nuclear receptor subfamily 0 group B member 1 (Homo sapiens), P51843; HEK293 Gal4-DAX1 luciferase reporter; inhibition, % at 6.75 µM; actives 0.99% (n = 340,000); AID 504766, 2011;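 active = inhibition above the mean over all tested compounds plus 3 SD, cut at about 4.2% in these data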;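 also: 0% = DAX1-transfected cells with DMSO and 100% = empty-vector control cells with DMSO; inhibition shows as a rise in luminescence from relieved DAX1 repression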
Target sequence (P51843 207-470 limits assumed): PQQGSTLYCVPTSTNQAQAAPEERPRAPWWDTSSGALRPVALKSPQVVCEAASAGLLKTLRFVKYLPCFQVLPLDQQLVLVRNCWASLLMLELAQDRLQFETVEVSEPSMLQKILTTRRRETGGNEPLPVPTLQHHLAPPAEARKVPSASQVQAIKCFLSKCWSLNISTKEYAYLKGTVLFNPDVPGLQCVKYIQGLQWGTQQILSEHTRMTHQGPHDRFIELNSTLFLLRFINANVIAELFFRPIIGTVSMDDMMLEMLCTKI
AHR act confirm – AHR activators, confirmation, cell-based, luminescence, luciferase reporter, human; shares compounds with AHR act; human cells, AHR-responsive luciferase reporter; activation, % at 9 µM; actives 87% (n = 2,300); AID 2845, 2010; in the data active = activation above about 49%;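 also: HepG2 hepatoma cells carrying a DRE-driven firefly luciferase reporter; 0% = vehicle wells and 100% = reference agonist wells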
PXR act counter – human PXR activators, counter-screen for AHR activator project, cell-based, luciferase luminescence; shares compounds with AHR act; cell-based PXR reporter; activation, % at 11.6 µM; actives 88% (n = 2,300); AID 434939, 2010; in the data active = activation above about 11%;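 also: human hepatoma DPX-2 cells expressing full-length human PXR; 0% = DMSO and 100% = reference agonist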
* = called active by the depositor; . = not tested or not shown.

SMILES	hgDAF12 agonist	DAX1 inh-1	hcDAF-12 act	AHR act	ssDAF-12 act	DAX1 inh-2	AHR act confirm	PXR act counter
COc1cc([N+](=O)[O-])ccc1NC(=O)COC(=O)c1n[nH]c2ccccc12	-0.7	-0.3	6.3*	24.2	-1.0	-2.3	.	.
CCOC(=O)c1ccc2c(c1)nc(-c1ccc(F)cc1)c1nccn12	-2.2	0.5	2.7	84.8*	-0.1	0.4	99.5*	24.4*
Cc1ccc2c(c1)[nH]c1c(=O)n(CCN3CCCCC3)cnc12	1.4	1.0	5.0	94.0*	-0.3	1.2	105.4*	76.3*
C/C(=C/c1ccccc1)C(=O)N1CCN(c2ccc(F)cc2)CC1	-2.4	0.4	0.2	3.2	-0.9	-0.5	.	.
CCc1cc2cc(OC)ccc2nc1SCC(=O)NNC(=O)c1ccco1	0.6	-0.2	-2.4	82.2*	-1.7	-0.9	16.1	14.3*
COc1ccc([C@@H]2CC=C(C(=O)O)[C@H](c3ccc(C)cc3)N2S(=O)(=O)c2ccc(C)cc2)cc1OC	-0.5	1.1	-0.6	-0.5	-1.3	-0.4	.	.
COc1ccc(C)cc1NC(=O)C(OC(=O)CNC(=O)c1ccc(Oc2ccccc2)cc1)c1ccccc1 (stereo not drawn)	1.7	-0.1	-0.1	94.9*	-1.9	-1.5	71.1*	19.6*
COc1ccc(-n2nc3ccc(N)cc3n2)cc1Cl	4.7	0.1	0.7	13.0	-1.3	-1.5	.	.
Cn1c(=O)c(-c2ccccc2)nn2c3ccccc3nc12	1.5	-0.5	4.6	109.6*	-0.3	-0.8	130.8*	18.8*
CC(=O)Nc1nc(-c2ccccc2)nc(C)c1C(C)=O	4.3	0.2	3.9	80.4*	-0.8	3.3	105.2*	23.6*
CSCCC(NC(=O)COc1ccccc1)C(=O)N1CCOCC1 (stereo not drawn)	1.0	0.7	1.0	1.6	-1.2	1.3	.	.
COc1ccc(C2Nc3ccccc3NC3=C2C(=O)CC(C)(C)C3)cc1OC (stereo not drawn)	-3.9	-0.4	0.7	1.4	-1.2	0.8	.	.
O=c1c2ccccc2nc(-c2ccco2)n1CCCn1ccnc1	-1.8	-0.6	-1.4	83.2*	-1.7	-0.3	103.0*	23.1*
Cc1cc2nc(CSc3ccccc3)cc(=O)n2[nH]1	-0.2	0.3	-0.8	4.3	-0.9	.	.	.
O=c1[nH]c2ccc(NS(=O)(=O)c3ccc(F)c(Cl)c3)cc2[nH]1	-0.6	-0.4	-0.1	-0.5	-0.5	-0.9	.	.
O=C1c2ccccc2C(=O)N1OCCOCCOCCON1C(=O)c2ccccc2C1=O	-1.8	-0.6	-2.1	7.8	-0.9	2.2	.	.
Cc1cccc(NC2=CC(=O)CC(C)(C)C2)c1C	1.4	1.7	-1.2	0.6	-1.4	2.9	.	.
CCc1cccc(NC(=O)C2CCCN(c3cnccn3)C2)c1 (stereo not drawn)	-1.7	-1.1	-1.7	90.8*	-1.7	-0.2	57.6*	41.5*
COc1ccc(Cn2nnc3c(=O)[nH]c(C(=O)NCCc4ccc(F)cc4)nc32)cc1OC	1.8	-0.6	-3.6	-2.8	-1.5	1.1	.	.
O=C(Nc1nc2c(s1)CCc1ccccc1-2)c1cccs1	2.0	0.3	3.5	85.5*	0.0	1.1	158.0*	19.7*
Clc1ccsc1-c1csc(-c2cccnc2)n1	7.5	-0.3	4.5	84.7*	0.7	1.1	142.2*	25.0*

Bioassay records (PubChem)
